# Assay results reported in ChEMBL document CHEMBL3433997, “St. Jude Leishmania screening dataset” (2016).
# What was measured:
# Assay type in all cases: functional
# [1] = target: Solute carrier family 2, facilitated glucose transporter member 1 (Homo sapiens) (UniProt P11166); assay: ST_JUDE_LEISH: Cytotoxicity at 2uM final concentration against transgenic Leishmania Mexicana promastigotes LmGLUT1 that are glucose transport deficient and complemented with the human glucose transporter GLUT1. Activity is measured by DNA content using SYBR green in vitro
# [2] = target: Hexose transporter 1 (Plasmodium falciparum) (UniProt O97467); assay: ST_JUDE_LEISH: Cytotoxicity at 2uM final concentration against transgenic Leishmania Mexicana promastigotes LmPfHT that are glucose transport deficient and complemented with the Plasmodium falciparum hexose transporter. Activity is measured by DNA content using SYBR green in vitro
# [3] = target: Glucose transporter (Leishmania mexicana) (UniProt O61059); assay: ST_JUDE_LEISH: Cytotoxicity at 2uM final concentration against transgenic Leishmania Mexicana promastigotes LmGT2 that are glucose transport deficient and complemented with the L. Mexicana glucose transporter 2. Activity is measured by DNA content using SYBR green in vitro
# Chain of Solute carrier family 2, facilitated glucose transporter member 1 (Homo sapiens) (P11166 whole entry): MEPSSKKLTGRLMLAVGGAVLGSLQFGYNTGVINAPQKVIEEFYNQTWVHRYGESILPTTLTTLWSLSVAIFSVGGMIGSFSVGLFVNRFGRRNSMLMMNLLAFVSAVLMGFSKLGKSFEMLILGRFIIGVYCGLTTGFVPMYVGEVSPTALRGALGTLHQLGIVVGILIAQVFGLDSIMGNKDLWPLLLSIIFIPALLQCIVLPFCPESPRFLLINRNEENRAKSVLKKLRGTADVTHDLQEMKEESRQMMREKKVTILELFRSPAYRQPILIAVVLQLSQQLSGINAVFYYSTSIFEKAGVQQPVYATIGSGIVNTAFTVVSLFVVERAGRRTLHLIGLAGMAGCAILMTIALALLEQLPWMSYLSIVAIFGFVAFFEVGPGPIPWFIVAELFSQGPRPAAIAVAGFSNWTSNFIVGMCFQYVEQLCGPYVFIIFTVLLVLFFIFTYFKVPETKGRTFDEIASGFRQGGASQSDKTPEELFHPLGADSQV
Compound,inhibition [1] [%],inhibition [2] [%],inhibition [3] [%]
CC(C#N)Cc1ccc(-c2cnc(N)c3cc(-c4ccnc(N)n4)ccc23)cc1 (configuration not stated),5.38,3.48,-0.93
CCOc1c(Br)cc(Br)cc1CNCCCCNc1nc2ccccc2[nH]1,3.08,2.4,3.2
CC(C)N(CCOc1ccc2c(c1)N(C(=O)Nc1cc(Br)cc(C(F)(F)F)c1)CC2)C(C)C,3.92,2.23,1.38
COc1cc(Nc2nccc(N3CCC(NC(=O)c4cc5ccccc5s4)C3)n2)cc(OC)c1OC (configuration not stated),0.5,0.56,-0.45
COc1ccc(CNC2CCN(C)CC2)cc1-c1ccc(S(=O)(=O)NC2CCC2)c(F)c1,0.83,0.39,1.91
CC(=O)Nc1ccc(S(=O)(=O)N(Cc2cccc(Oc3ccccc3)c2)C2CCN(C/C=C(\C)CCC=C(C)C)CC2)cc1,-0.15,0.21,-0.73
CCCC(CNCc1cccc(OCC)c1)CNc1cc(=O)c2ccccc2[nH]1 (configuration not stated),-0.5,-0.45,–
Cc1cc(NC2CCN(CC3CCCCC3)CC2)nc(Nc2ccccc2Cl)n1,2.86,6.27,0.85
O=C(Nc1ccc2c(c1)CCN2C1CCN(Cc2cccc3cc[nH]c23)C1)c1ccco1 (configuration not stated),0.46,-0.85,1.83
CCCCN1CCCN(Cc2cccc(NC(=O)c3ccc(-c4ccccc4)cc3)c2)CC1,1.16,-2.15,-1.31
CN(c1ccc(NC(=O)Nc2cc(C(F)(F)F)ccc2F)cc1)c1ccnc(NCCN2CCOCC2)n1,7.88,18.5,0.14
Cc1cc(C)n2nc(C(=O)Nc3cc(C(F)(F)F)ccc3N3CCOCC3)nc2n1,3,2.82,3.81
CCCCNC(=N)c1ccc(OCCCCCOc2ccc(C(=N)NCCCC)cc2)cc1,5.34,2.05,-0.11
CCC(C)(C)n1c(C)cc2c3c(N)nc(N)nc3ccc21,71.7,77.2,63.6
Cc1cccc2nc(-c3ccc(-c4cccc(NC(=O)C(C)CN(C)C)c4)s3)[nH]c12 (configuration not stated),-0.15,1.85,0.27
Cc1c(CC(=O)N(C)C2CCN(CCCCCNC(=O)/C=C/c3ccc(Cl)c(Cl)c3)CC2)sc2ccc(Cl)cc12,7.99,0.91,5.9
CN1CCN(c2ccnc3ccc(NC(=O)Nc4cccc(C#N)c4)cc23)CC1,1.6,2.57,2.19
Cc1ccc(F)c(C(=O)Nc2cccc(-c3nn4ccccc4c3-c3ccnc(Nc4cccc(F)c4)n3)c2)c1F,9.44,8.92,6.93
CN(C)c1ccc(OCCCCCCOc2ccccc2)cc1,1.32,1.77,1.98
CN1CCN(CCCN(Cc2cccc(-c3ccc(CNCc4ccc5c(c4)OCO5)cc3)c2)C(=O)Nc2ccccc2)CC1,1.77,4.4,1.33
COc1ccccc1N1CCN(C(C(=O)NCc2ccc3c(c2)OCO3)c2ccc(C)cc2)CC1 (configuration not stated),-0.94,-0.2,–
CCCC[C@H](NC(=O)OC(C)(C)C)C(=O)Nc1ccc(Cc2ccc(NC(=O)[C@H](CCCC)NC(=O)OC(C)(C)C)cc2)cc1,4.27,4.02,4.58
COc1cc(Cc2c(C)nc3nc(N)nc(N)c3c2C)c(Br)c(OC)c1OC,5.54,8.22,4.73
O=C(NCC(=O)N1CCC[C@H]1C(=O)O)[C@@H](Cc1ccccc1)NC(=O)[C@@H]1CCCN1C(=O)CCCc1ccc(O)cc1,-2.68,–,–

Compound,inhibition [1] [%],inhibition [2] [%],inhibition [3] [%]
N=C(N)c1ccc(NC(=O)Cc2nc3cc(C(=N)N)ccc3[nH]2)cc1,-0.77,-0.09,-0.08
O=[N+]([O-])c1ccc(-n2nc(-c3cccnc3)n(Cc3ccco3)c2=S)c(Cl)c1,1.31,-1.09,–
CS(=O)(=O)CCNCc1ccc(-c2ccc3c(Nc4ccc(Oc5ccccn5)cc4)ccnc3c2)o1,1.24,-0.28,2.55
CC(C)c1ccc(CN2CCC(CNC(=O)c3cc(-c4cccc(F)c4)cs3)C2)cc1 (configuration not stated),0.2,-1.08,–
Cc1ccc(NC(=O)N2CCCN(CCCCCNC(=O)/C=C/c3ccc(Cl)c(Cl)c3)CC2)cc1C,-0.69,-1.17,–
CCc1ccc(OCc2ccccc2C(=O)Nc2ccc3nc(C)cc(N)c3c2)cc1,2.1,2.87,1.97
N#CC(CC(=O)c1ccc(Cl)cc1)c1cccc(F)c1 (configuration not stated),1.46,-1.27,1.13
O=C(/C=C/c1ccc(Cl)c(Cl)c1)NCCCCCN1CCC(NC(=O)Nc2cccc(C(F)(F)F)c2)CC1,-1.91,-0.93,–
COCCCNc1sc(S(=O)(=O)c2ccccc2)nc1S(=O)(=O)c1ccc(C)cc1,-0.53,-2.3,1.51
CCCC(C)NC(=O)/C=C/c1ccccc1-c1cccc(OC)c1 (configuration not stated),-0.91,-0.01,–
O=C(Nc1cccc(CN2CCCN(Cc3cccc(O)c3)CC2)c1)c1cc2ccccc2s1,-0.14,-0.1,–
Cc1ccc2c(=NN=Cc3cccc(F)c3)cc(C)[nH]c2c1,7.16,7.52,6.18
COc1ccc(CNC2Cc3ccccc3C2)cc1-c1ccc(S(=O)(=O)NCCN2CCCC2)c(F)c1,28.3,14,6.14
Cc1ccc(NC(=O)N2CCCN(CCCCCNC(=O)/C=C/c3ccc(Cl)c(Cl)c3)CC2)cc1,-1.97,-0.68,–
COC(=O)c1cccc(NC(=O)NCCNc2ccnc(Nc3ccc(F)cc3)n2)c1,4.31,3.02,2.45
COc1cc(NC(=O)/C=C/c2cccc3ccoc23)ccc1OCCN(C(C)C)C(C)C,9.36,3.8,1.81
Cc1cc(N(C)C2CCN(C)C2)nc(Nc2ccccc2Cl)n1 (configuration not stated),1.12,2.69,2.94
O=C(NCc1cccc(C(F)(F)F)c1)C1CCCN(C(=O)c2ccc(O)c(-c3ccc(Cl)c(Cl)c3)c2)C1 (configuration not stated),3.46,2.95,3.95
O=C(CCc1c[nH]cn1)Nc1ccc(-c2ccc(-c3nc4ccccc4[nH]3)cc2)cc1,19.3,16.7,15.2
CNC(=O)c1cc(S(=O)(=O)Nc2ccc(OC)cc2)cs1,0.48,0.9,2.1
COc1ccc(Cn2c(Nc3cccc(C(F)(F)F)c3)nc3cc(C(=O)NC4CC4)cnc32)cc1Cl,-1.9,-0.56,-3.22
CN(C)CCCNc1ncnc2c1[nH]c1ccc(F)cc12,7.06,7.08,7.71
Cc1ccc2nc(C)cc(N/N=C/c3cccc([N+](=O)[O-])c3)c2c1,4.41,4.99,1.37
c1ccc2c(Nc3ccc(Cc4ccc(Nc5c6ccccc6nc6ccccc56)cc4)cc3)c3ccccc3nc2c1,6.04,6.65,2.95

Compound,inhibition [1] [%],inhibition [2] [%],inhibition [3] [%]
CN1CCCN(Cc2cccc(-c3ccc(CNC(=O)c4cccc(Cl)c4)c(F)c3)c2)CC1,69.9,63.1,30.9
Cc1cc(-c2cc(-c3ccc(OCCN(C)C)cc3)[nH]c2-c2ccc3c(c2)CCC3=NO)ccn1,4.92,3.52,2.39
CS(=O)(=O)c1ccc(-n2nc(C(F)(F)F)cc2-c2ccc(C=NOCC(=O)O)o2)cc1,1.5,2.45,-0.38
Cc1cc(NC2CCCC2)nc(Nc2ccccc2)n1,16.4,9.56,6.13
CCCCCCn1c(Sc2ccc(C#N)c([N+](=O)[O-])c2)nnc1-c1ccc(N(C)C)cc1,17.6,16.1,15.3
CC(C)C[C@H](Nc1ccnc(NCC2CCCCC2)n1)C(=O)Nc1ccccc1,3.81,3.97,3.2
COc1ccccc1C1CCN(C2CCC(NC(=O)/C=C/c3cccc(C(F)(F)F)c3)CC2)CC1 (configuration not stated),3.95,3.68,5.04
CCOC(=O)C1=C(C)NC2=C(C(=O)CC(C)(C)C2)C1c1ccc(Br)cc1 (configuration not stated),1.77,0.63,0.59
COc1cc(CNC[C@@H](O)[C@H](Cc2ccccc2)NC(=O)c2cc(OC(C)C)cc(N3CCCS3(=O)=O)c2)cc(OC)c1,4.85,4.74,2.1
CCOc1cccc(C(=O)Nc2cccc(CN3CCCN(Cc4ccc(O)cc4)CC3)c2)c1,3.17,3.14,5.38
COc1ccc2nccc([C@@H](O)CN3CCC(NC(=O)/C=C/c4cccc(NC(C)=O)c4)CC3)c2c1,3.71,3.46,4.66
C=C[C@H]1CN(CCCCCCC)CC[C@H]1C[C@@H](Cc1ccnc2ccc(OC)cc12)OC(=O)[C@](OC)(c1ccccc1)C(F)(F)F,0.1,-0.32,-3.72
Cn1cc(CN2CCCC(COC(c3ccc(F)cc3)c3ccc(F)cc3)C2)cn1 (configuration not stated),2.32,1.9,1.84
CCn1cc(C=C2Oc3c(ccc(O)c3CN3CCCCC3)C2=O)c2cc(OC)ccc21,3.02,2.04,-0.31
CCCCCCN(CCCCCC)CCCCNc1c2ccc(Cl)cc2nc2ccc(OC)cc12,-3.87,0.39,0.56
CN1CCC(Oc2ccc(CN3CC[C@H](NC(=O)c4ccc(Cl)c(Cl)c4)C3)cc2Cl)C1 (some centres not stated),15.3,16,3.89
Cc1cc(-c2ccc3c(c2)CCN(CCC2CCC(NC(=O)/C=C/c4ccc(F)cc4)CC2)CC3)on1 (configuration not stated),4.44,2.66,4.41
CN=C(NC)c1cccc(NC(=O)C=Cc2ccc(C=CC(=O)Nc3cccc(C(=NC)NC)c3)cc2)c1,0.52,2.48,-0.11
CC(C)COc1cc(C(=O)Nc2cnc3ccccc3c2)ccc1[N+](=O)[O-],11.9,10.8,10.9
CCN(CC)CCN(Cc1ccc(-c2ccc(C(F)(F)F)cc2)cc1)C(=O)Cn1cc(Cc2cnn(C)c2)c(=O)nc1/C=C/c1ccc(F)cc1,1.22,1.54,2.56
COc1ccc2nc(C)cc(Nc3ccc(Oc4ccc(Br)c5ccccc45)c(Cl)c3)c2c1,9.47,8.7,3.21
c1ccc(COc2ccc(Nc3ncnc4ccc(-c5ccc(CN6CCSCC6)o5)cc34)cc2)cc1,10.9,7.33,7.66
CS(=O)(=O)CCCNCc1ccc(-c2cc3c(Nc4ccc(OCc5ccccc5)cc4)ncnc3cn2)o1,2.89,2.8,2.01
